Screening data (PubChem BioAssay)
Rows were chosen to be rich in hits. Some 2.2% of all compounds tested hit in one or more screens of this group.
iPSC survival up = enhancers of single-cell hiPSC survival, primary screen, ATPlite luminescence; 100% = ROCK inhibitor wells, 0% = DMSO; survival enhancement, % at 20 µM; hit rate 0.044% among 360,000; AID 602274, 2012; in the data active = survival enhancement above about 18%;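 also: cells exposed to compounds for 16 hours before the ATP read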
Myeloid diff MLP = induction of myeloid progenitor differentiation, primary screen, cell-based, flow cytometry, MLPCN library; ER-HoxA9 myeloid progenitors, lysozyme-GFP differentiation; calls only at 10 µM; hit rate 1% among 360,000; AID 624256, 2012;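 active = normalized GFP-positive differentiation at or above the plate's own cutoff, the solvent-only control mean plus 3 SD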;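 also: cells exposed to compound for four days before flow analysis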
ABCB6 inh MLPCN = ABCB6 transporter inhibitors, primary screen, K562-ABCB6 cells, flow cytometry, MLPCN library; ATP-binding cassette sub-family B member 6 (Homo sapiens), Q9NP58; K562-ABCB6 porphyrin accumulation, 1 h; active compounds read low; fluorescence ratio to DMSO, % at 10 µM; hit rate 0.19% among 360,000; AID 602162, 2011;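 active = fluorescence ratio to DMSO below 75%, the collection mean minus 3 SD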;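 also: signal is porphyrin accumulated inside mitochondria; lower ratio means ABCB6 inhibition with less porphyrin fluorescence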
H9c2 protect = cardioprotection against H2O2-induced cell death, primary screen, uHTS, H9c2 cells, ATPLite luminescence; H9c2 cardiomyocytes, H2O2 injury protection, 2 h; protection from H2O2 cell death, % at 20 µM; hit rate 0.63% among 360,000; AID 588492, 2011;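 active = compounds giving at least 50% protection of heart cells from peroxide-induced death in the single-dose screen, raw or plate-pattern-corrected value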
MIN6 prolif = inducers of MIN6 beta-cell proliferation, primary screen, ATP luminescence, uHTS; proliferation, % at 10 µM; MIN6 cells proliferation, ATPlite luminescence, 48 h; cells starved in 0.2% serum; 100% = growth in 10% serum; hit rate 0.29% among 330,000;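 active = compounds whose signal lies at least 3.5 SD above the mean of all wells on their plate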
A number is an active result; – = inactive; ? = inconclusive; · = no result given; + = active, no number.

SMILES | iPSC survival up | Myeloid diff MLP | ABCB6 inh MLPCN | H9c2 protect | MIN6 prolif
CC(=O)c1ccc(NC(=O)CCc2nnc3ccc(N4CCC5(CC4)OCCO5)nn23)cc1 | – | – | – | – | –
COc1ccc([N+](=O)[O-])cc1NCc1cccc([N+](=O)[O-])c1 | – | – | – | – | –
O=C(Nc1cccc([N+](=O)[O-])c1)N(c1ccccc1)c1ccccc1 | – | – | – | – | ·
COc1ccccc1C(=O)Nc1nc2cc3c(cc2s1)OCCO3 | – | + | – | – | –
CC(=O)NCc1c(Cl)cccc1-n1cccc1 | – | – | – | – | –
Cc1cc(-c2nn3c(-c4ccccc4)nnc3s2)c2ccccc2n1 | – | ? | – | 64 | –
CCn1cc(C(=O)N[C@@H](CCSC)C(=O)NCCO)c(=O)c2cc3c(cc21)OCO3 | – | – | – | – | –
CCCCN(C(=O)CCC(=O)Nc1cc(C)on1)C(C(=O)NC(C)(C)C)c1ccccc1Cl (centres undefined) | – | – | – | – | –
CN(C(=O)c1ccc(NC(=O)Cc2ccc(NC(=O)C3CCN(C(=O)CCc4ccccc4)CC3)cc2)cc1)C1CCCC1 | – | + | – | – | ·
CCN1C(=O)/C(=C\C=C\c2ccccc2[N+](=O)[O-])SC1=S | – | ? | – | – | –
COc1ccc(-c2nnc(NC(=O)c3ccc(F)cc3)o2)cc1 | – | – | – | 68 | –
Nc1nc2n(n1)C(=O)CC(c1ccc(Cl)cc1)N2 (centres undefined) | – | – | – | – | –
N#Cc1ccc(C#Cc2ccc3oc4ccccc4c(=O)c3c2)cc1 | – | – | – | – | –
O=C1Nc2ccccc2Nc2ccccc21 | – | – | – | – | –
O=C(O)c1ccc(/C=N/NC(=S)NCCN2CCOCC2)cc1 | – | – | – | – | –
COc1ccc2c(c1OC)c(=O)n1c3ccc(OC(C)C(=O)NCCN4CCOCC4)cc3c3ccnc2c31 (centres undefined) | – | – | – | 53 | –
COc1ccc(N=Cc2c(O)[nH]c3ccccc23)cc1 | – | ? | – | – | –
CN(C)S(=O)(=O)c1ccc(Cl)c(C(=O)Nc2nc3ccccc3[nH]2)c1 | – | – | – | – | –
O=C(CN(Cc1ccc(F)cc1)C(=O)CCC(=O)Nc1nccs1)NCC1CCCO1 (centres undefined) | – | + | – | – | –
CCC1CCCCN1S(=O)(=O)c1ccc(C(=O)Nc2nnc(-c3cccs3)o2)cc1 (centres undefined) | – | ? | – | 75 | –
CC1(C)N=C(N)N=C(N)N1c1ccc(F)cc1F | – | + | – | – | –
CC(=O)c1ccc(N2CCN(C(=O)C3CCCN(c4ncnc5c4nc4n5CCCCC4)C3)CC2)cc1 (centres undefined) | – | ? | – | 55 | –
Cc1[nH]n(-c2ccccc2)c(=O)c1C=Nc1ccc2[nH]c(=O)[nH]c2c1 | – | – | – | 55 | –
C/C(=N/Nc1ccc([N+](=O)[O-])cc1)c1c[nH]c2ccccc12 | – | + | – | – | –
Cc1ccc(S(=O)(=O)NCCCN(C)C)cc1 | – | – | – | – | –
SMILES | iPSC survival up | Myeloid diff MLP | ABCB6 inh MLPCN | H9c2 protect | MIN6 prolif
COC(=O)Sc1nc(N2CCOCC2)c2c(c1C#N)CC(C)(C)OC2 | – | – | – | 55 | –
C=C1C(=O)OC2C1CCC(C)=C1C(=O)C3OC3(C)C12 (centres undefined) | 27 | ? | – | – | ·
CCC(=O)N1CCCc2cc(S(=O)(=O)N3CCN(c4ccccc4F)CC3)ccc21 | – | + | – | – | –
Cc1cc2c(cc1C)NC(CC(=O)NCc1ccccc1)C(=O)N2 (centres undefined) | – | + | – | – | –
CCS(=O)(=O)N1N=C(c2ccc(NS(C)(=O)=O)cc2)CC1c1ccccc1 (centres undefined) | – | + | – | – | –
S=c1[nH]nc(-c2cccc(Cl)c2)n1Cc1ccccc1 | – | – | – | – | –
CCC1=NN(C(=O)C(=O)NCCc2ccccc2)C(O)(C(F)(F)F)C1 (centres undefined) | – | – | – | – | –
CC(C)Nc1ccc(C(CC(N)=O)NC(=O)Cc2cccc3ccccc23)cc1[N+](=O)[O-] (centres undefined) | – | – | – | – | –
Cc1ccccc1NC(=O)c1snc2c(=O)[nH]cnc12 | · | · | · | · | –
Fc1ccc(CN2CCN3CCCC3C2C2CCCCC2)cc1F (centres undefined) | – | – | – | – | –
O=C1c2ccccc2S(=O)(=O)N1CC(O)COc1ccc(Br)cc1 (centres undefined) | – | – | 73 | – | –
N#CC1=C(N)N(c2ccc(F)cc2)C2=C(C1c1ccc(O)cc1)S(=O)(=O)CC2 (centres undefined) | – | + | – | – | ·
